This is an account of results in ChEMBL document CHEMBL5308504, “Tm Shift (DSF) assay results for EUbOPEN Chemogenomics Library” (2023).

Details in all cases: Compound concentration 20.0 uM, Protein concentration 2.0 uM, Result type QC Liability
Assay [1] has as its target Tyrosine-protein kinase ABL1 (Homo sapiens) (UniProt P00519).
Assay [2] deals with Cyclin-dependent kinase 2 (Homo sapiens) (UniProt P24941).
Assay [3] deals with Casein kinase I isoform delta (Homo sapiens) (UniProt P48730).
Sequence of Casein kinase I isoform delta (Homo sapiens) (P48730 whole entry, looked up, canonical isoform): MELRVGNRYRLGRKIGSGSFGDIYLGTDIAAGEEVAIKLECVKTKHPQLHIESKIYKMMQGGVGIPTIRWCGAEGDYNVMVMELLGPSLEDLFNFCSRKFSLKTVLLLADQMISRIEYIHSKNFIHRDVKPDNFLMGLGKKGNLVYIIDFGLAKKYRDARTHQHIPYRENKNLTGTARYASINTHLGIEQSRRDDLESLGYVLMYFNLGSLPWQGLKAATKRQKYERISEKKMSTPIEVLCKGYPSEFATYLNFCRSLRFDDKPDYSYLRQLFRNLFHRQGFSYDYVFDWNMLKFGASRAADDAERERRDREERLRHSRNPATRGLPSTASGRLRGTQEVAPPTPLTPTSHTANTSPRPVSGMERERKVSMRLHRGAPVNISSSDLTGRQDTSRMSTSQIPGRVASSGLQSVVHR
For assay [4], the target named is Glycogen synthase kinase-3 beta (Homo sapiens) (UniProt P49841).
Sequence of Glycogen synthase kinase-3 beta (Homo sapiens) (P49841 whole entry, looked up): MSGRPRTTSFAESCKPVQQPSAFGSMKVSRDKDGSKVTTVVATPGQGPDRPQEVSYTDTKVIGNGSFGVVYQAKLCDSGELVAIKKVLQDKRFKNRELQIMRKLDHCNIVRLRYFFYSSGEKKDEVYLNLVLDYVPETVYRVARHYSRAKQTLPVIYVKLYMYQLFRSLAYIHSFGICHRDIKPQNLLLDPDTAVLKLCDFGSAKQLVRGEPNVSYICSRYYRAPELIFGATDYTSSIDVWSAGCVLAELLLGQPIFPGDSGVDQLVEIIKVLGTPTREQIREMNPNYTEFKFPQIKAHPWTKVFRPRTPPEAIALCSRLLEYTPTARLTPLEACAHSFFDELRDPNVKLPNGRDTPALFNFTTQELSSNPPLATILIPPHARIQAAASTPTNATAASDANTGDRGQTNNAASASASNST
The target in assay [5] is Mitogen-activated protein kinase 1 (Homo sapiens) (UniProt P28482).
Sequence of Mitogen-activated protein kinase 1 (Homo sapiens) (P28482 whole entry): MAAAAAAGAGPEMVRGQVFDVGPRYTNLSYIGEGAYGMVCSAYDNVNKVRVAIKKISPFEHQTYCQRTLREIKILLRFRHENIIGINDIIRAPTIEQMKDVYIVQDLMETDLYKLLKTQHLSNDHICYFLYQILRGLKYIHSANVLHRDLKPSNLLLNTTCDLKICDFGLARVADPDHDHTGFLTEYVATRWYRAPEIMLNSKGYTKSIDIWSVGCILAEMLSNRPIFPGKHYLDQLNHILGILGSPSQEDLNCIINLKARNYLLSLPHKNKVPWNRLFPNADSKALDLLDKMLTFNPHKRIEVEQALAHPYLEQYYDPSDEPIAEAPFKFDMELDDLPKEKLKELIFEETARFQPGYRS
Assay [6] concerns the target T1, Aurora kinase A (Homo sapiens) (UniProt O14965).
T1 sequence (whole entry): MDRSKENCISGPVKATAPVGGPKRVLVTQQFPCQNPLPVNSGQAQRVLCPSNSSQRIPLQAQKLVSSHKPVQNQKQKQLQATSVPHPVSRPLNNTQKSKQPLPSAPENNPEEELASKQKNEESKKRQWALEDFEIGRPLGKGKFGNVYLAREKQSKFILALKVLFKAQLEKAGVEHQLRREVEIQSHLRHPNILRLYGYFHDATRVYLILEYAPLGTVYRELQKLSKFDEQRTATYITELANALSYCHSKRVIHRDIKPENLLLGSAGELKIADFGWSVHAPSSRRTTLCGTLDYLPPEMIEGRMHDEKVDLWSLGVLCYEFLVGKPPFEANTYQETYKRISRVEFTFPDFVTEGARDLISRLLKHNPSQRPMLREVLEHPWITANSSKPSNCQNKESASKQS

Sequence of Tyrosine-protein kinase ABL1 (Homo sapiens) (P00519 whole entry): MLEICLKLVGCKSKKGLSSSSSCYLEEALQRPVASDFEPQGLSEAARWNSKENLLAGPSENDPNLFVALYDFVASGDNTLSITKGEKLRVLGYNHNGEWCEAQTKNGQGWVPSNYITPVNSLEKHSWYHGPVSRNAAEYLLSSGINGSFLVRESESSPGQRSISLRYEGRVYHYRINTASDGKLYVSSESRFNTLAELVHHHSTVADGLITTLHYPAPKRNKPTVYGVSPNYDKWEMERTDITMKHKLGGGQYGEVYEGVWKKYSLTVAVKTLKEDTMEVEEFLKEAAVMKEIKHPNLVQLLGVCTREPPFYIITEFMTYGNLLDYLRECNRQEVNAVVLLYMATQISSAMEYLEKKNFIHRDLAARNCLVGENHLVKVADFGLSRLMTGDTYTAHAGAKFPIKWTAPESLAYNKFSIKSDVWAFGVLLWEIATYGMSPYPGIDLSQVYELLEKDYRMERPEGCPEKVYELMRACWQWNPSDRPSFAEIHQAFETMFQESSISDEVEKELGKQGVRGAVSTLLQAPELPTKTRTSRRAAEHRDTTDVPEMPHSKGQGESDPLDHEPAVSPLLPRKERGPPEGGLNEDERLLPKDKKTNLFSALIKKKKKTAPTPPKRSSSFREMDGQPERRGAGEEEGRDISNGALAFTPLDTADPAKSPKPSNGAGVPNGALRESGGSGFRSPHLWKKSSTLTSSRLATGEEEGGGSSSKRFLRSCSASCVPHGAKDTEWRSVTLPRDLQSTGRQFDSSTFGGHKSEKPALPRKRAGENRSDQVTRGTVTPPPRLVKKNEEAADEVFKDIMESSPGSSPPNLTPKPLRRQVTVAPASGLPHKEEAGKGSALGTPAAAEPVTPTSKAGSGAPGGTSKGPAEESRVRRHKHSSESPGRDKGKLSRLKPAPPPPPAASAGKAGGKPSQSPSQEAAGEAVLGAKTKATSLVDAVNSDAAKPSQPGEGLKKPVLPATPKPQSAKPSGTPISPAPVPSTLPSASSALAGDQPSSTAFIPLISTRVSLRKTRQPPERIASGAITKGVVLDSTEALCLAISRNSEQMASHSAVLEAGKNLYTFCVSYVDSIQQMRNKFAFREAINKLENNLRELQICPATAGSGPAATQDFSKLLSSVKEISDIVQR

What is called ΔTm is the shift of the melting midpoint relative to a reference. On to `CN(C)[C@H]1CCc2nc(NC(=O)c3cccc(Cn4cc(-c5ccc(C#N)cc5)cn4)c3)sc2C1`, for which the ΔTm in assay [1] turned out to be 0.14 °C; in assay [2] it was 0.68 °C; in assay [3], 0.36 °C; in assay [4], 0.72 °C; in assay [5] it was 0.35 °C; in assay [6], 0.61 °C.
`COCCN(C)c1ccc(NC(=O)/C=C(\C)c2ccc3ccccc3c2)c(C(=O)O)c1`: the ΔTm in assay [1] is -1.57 °C; in assay [2], 1.03 °C; in assay [3], 1.4 °C; in assay [4] it was 2.78 °C; in assay [5], -0.17 °C; in assay [6], 1.7 °C.
For the molecule `Cc1cc2c(-c3ccco3)cnc(N[C@H]3CCN(C)C[C@@H]3C(=O)NC3CCCCC3)c2[nH]c1=O`, the ΔTm in assay [1] is 0.25 °C; in assay [2], 0.22 °C; in assay [3], 0.37 °C; in assay [4], -0.67 °C; in assay [5], 0.2 °C; in assay [6], -1.37 °C.
On to `COc1cc2nc(-c3cc(F)ccc3O)nc(N[C@@H]3CNC[C@H]3C(C)(C)O)c2cc1OC`, for which the ΔTm in assay [1] came to 2.31 °C; in assay [2], 3.24 °C; in assay [3], 4.64 °C; in assay [4], 3.22 °C; in assay [5], 3 °C; in assay [6] it was 3.06 °C.
With `CN1Cc2nccc(-c3cn(C)nc3-c3ccc(F)cc3)c2C1=O`, the ΔTm in assay [1] is 1.06 °C; in assay [2], 0.02 °C; in assay [3] it was 8 °C; in assay [4], -0.07 °C; in assay [5] it was 0.37 °C; in assay [6] it was -0.11 °C.
As for `Cc1cc(-c2cc3ncccc3c(OC[C@H]3CCCNC3)n2)ccc1N(C)C`, the ΔTm in assay [1] came to 5.72 °C; in assay [2], 0.38 °C; in assay [3], 2.65 °C; in assay [4], 1.68 °C; in assay [5], 0.09 °C; in assay [6], 7.37 °C.
As for `CN1C(=O)Cc2ccc(-c3ccc(C[C@@H](C#N)NC(=O)[C@H]4N[C@@H]5CC[C@H]4C5)c(F)c3)cc21`, the ΔTm worked out at 0.24 °C in assay [1]; 0.52 °C in assay [2]; 0.41 °C in assay [3]; 0.41 °C in assay [4]; 0.5 °C in assay [5]; 0.8 °C in assay [6].
Take `COc1ccc2c(O[C@@H]3C[C@H]4C(=O)N[C@]5(C(=O)O)CC5/C=C\CCCCC[C@H](NC(=O)OC5CCCC5)C(=O)N4C3)cc(-c3csc(NC(=O)C(C)C)n3)nc2c1C` (stereo not given in full): the ΔTm in assay [1] was 0.27 °C [middle of 4 runs]; in assay [2], 0.77 °C [middle of 4 runs]; in assay [3], 0.4 °C [middle of 4 runs]; in assay [4] it was -0.22 °C [middle of 4 runs]; in assay [5], 0.48 °C [middle of 4 runs]; in assay [6], 0.2 °C [middle of 4 runs].
Regarding `C[C@@H](Oc1cc(-n2cnc3ccc(OC4CCN(C)CC4)cc32)sc1C(N)=O)c1ccccc1Cl`, the ΔTm in assay [1] is 1.32 °C; in assay [2] it was -0.97 °C; in assay [3], 0.23 °C; in assay [4] it was 1.25 °C; in assay [5], 0.3 °C; in assay [6] it was 0.44 °C.
Take `O=C1CCCc2[nH]c(-c3ccnc(NCC4CC4)c3)c(Nc3ccccc3)c21`: the shift in melting temperature (ΔTm) in assay [1] was -0.41 °C; in assay [2], 0.46 °C; in assay [3], 3.16 °C; in assay [4], 1.37 °C; in assay [5], -0.73 °C; in assay [6], 0.11 °C.
As to `CN1CCN(c2ccnc(NCCc3ccccc3)n2)CC1`, the shift in melting temperature (ΔTm) is 0.08 °C in assay [1]; 0.11 °C in assay [2]; 0.22 °C in assay [3]; -0.49 °C in assay [4]; 0.69 °C in assay [5]; -0.92 °C in assay [6].
`C=CC(=O)Nc1cccc(C)c1Nc1ncc2cc(-c3c(Cl)c(OC)cc(OC)c3Cl)ccc2n1`: the ΔTm in assay [1] was 0.49 °C; in assay [2] it was 0.87 °C; in assay [3] it was 0.34 °C; in assay [4], -1.24 °C; in assay [5], -3.69 °C; in assay [6] it was -2.08 °C.
In the case of `Fc1cccc(-n2cnc3c(NCc4nc5c(F)c(F)ccc5[nH]4)nc(N4CCOCC4)nc32)c1`, the ΔTm in assay [1] stood at 1.99 °C; in assay [2], 0.74 °C; in assay [3], 3.88 °C; in assay [4], 1.83 °C; in assay [5] it was 0.22 °C; in assay [6], 0.74 °C.
Consider `Cc1csc(-c2nnc(Nc3ccc(Oc4ncccc4-c4ccnc(N)n4)cc3)c3ccccc23)c1`, for which the ΔTm in assay [1] is 7.01 °C; in assay [2] it was 0.42 °C; in assay [3] it was 0.58 °C; in assay [4] it was -4.11 °C; in assay [5] it was 4.87 °C; in assay [6], 13.8 °C.
For the molecule `Cc1cc(-c2cnc(N)c3c(-c4ccc5scnc5c4)csc23)n(C)n1`, the ΔTm in assay [1] was 7.77 °C; in assay [2] it was -0.21 °C; in assay [3], 0.67 °C; in assay [4], -0.81 °C; in assay [5], -0.07 °C; in assay [6], -0.03 °C.
In the case of `Cc1nc(Nc2cnn(C3CCNCC3)c2)nc2c1N(C)C(=O)c1cc3ccccc3cc1N2C`, the ΔTm in assay [1] was 2.1 °C; in assay [2] it was -1.03 °C; in assay [3] it was 0.48 °C; in assay [4] it was -0.49 °C; in assay [5], 0.6 °C; in assay [6] it was 1.73 °C.
For `COc1cc(C(N)=O)nc(-c2cccc(C#C[C@]3(O)CCN(C)C3=O)c2)c1`, the ΔTm in assay [1] was -0.11 °C; in assay [2], 1.02 °C; in assay [3], -0.06 °C; in assay [4] it was 0.79 °C; in assay [5], 0.3 °C; in assay [6], 1.62 °C.
On to `N#Cc1ccc(COc2ccc(Br)cc2CNCCO)cn1`, for which the ΔTm is 0.3 °C in assay [1]; 0.22 °C in assay [2]; 0.13 °C in assay [3]; -0.56 °C in assay [4]; 0.45 °C in assay [5]; -1 °C in assay [6].
As for `CCN1C(=O)N(c2c(F)c(OC)cc(OC)c2F)Cc2cnc3[nH]c(CN4CCOCC4)cc3c21`, the ΔTm in assay [1] is 0.38 °C; in assay [2], 6.96 °C; in assay [3], 0.58 °C; in assay [4] it was -0.33 °C; in assay [5] it was 0.45 °C; in assay [6], 1.85 °C.
For `O=C1CN(c2ccccc2F)C(NCCN2CCOCC2)=C1c1nc2cc(Br)ccc2c(=O)[nH]1`, the ΔTm in assay [1] turned out to be 0.38 °C; in assay [2] it was 0.68 °C; in assay [3], 0.32 °C; in assay [4], 0.31 °C; in assay [5], 0.23 °C; in assay [6], 0.17 °C.
Turning to `CNC(=O)c1cc(C(=O)N[C@H]2[C@@H]3COC[C@@H]32)cc2c1O[C@H](CF)[C@H]2c1ccccc1`, the shift in melting temperature (ΔTm) in assay [1] was 0.27 °C; in assay [2], 0.34 °C; in assay [3], 0.02 °C; in assay [4] it was -0.78 °C; in assay [5], 0.3 °C; in assay [6] it was 0.31 °C.
As for `CCc1ccc(N(CC(C)C)S(=O)(=O)c2ccc(OCC3CCOCC3)c(CO)c2)cc1`, the ΔTm in assay [1] was -3.79 °C; in assay [2], 0.33 °C; in assay [3], 0.71 °C; in assay [4] it was 0 °C; in assay [5], 0.2 °C; in assay [6] it was -8.48 °C.
For `CP(C)(=O)c1ccc(CNC(=O)C2CCN(S(=O)(=O)c3cc(Cl)cc(Cl)c3)CC2)cc1`, the ΔTm in assay [1] was 0.74 °C; in assay [2], 0.5 °C; in assay [3] it was 0.35 °C; in assay [4], -0.16 °C; in assay [5], 0.45 °C; in assay [6] it was -0.19 °C.
With `CC(C)(C)c1cc(NC(=O)c2csc(Nc3ccc(Cl)cc3)n2)no1`, the ΔTm in assay [1] was -0.19 °C; in assay [2], 0.91 °C; in assay [3] it was 1.05 °C; in assay [4], -2.8 °C; in assay [5], -3.27 °C; in assay [6] it was 1.67 °C.
Turning to `O=C(Cc1ccccc1)Nc1nnc(N2CC[C@@H]3[C@H]2CN3c2cccnn2)s1`, the ΔTm in assay [1] was 0.18 °C; in assay [2] it was 0.43 °C; in assay [3] it was -0.16 °C; in assay [4], -0.46 °C; in assay [5], 0.3 °C; in assay [6], -0.66 °C.
